# Laboratory results published in the supplement of paper PMC6555819.
# How the values were obtained:
# Assay in all cases: PBM binding z-score (relative to random genomic background probes); higher = stronger binding; sequences stand for … in GC…GCGATTGACAGCGTAGAATGAAGG
# [1] = system: RARb homodimer (NR concentration 270 nM)
# How it was run: (§1)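 Binding buffer was PBS pH 7.4 with 2% milk, 0.02% Triton X-100, 1 mM DTT, 0.2 mg/mL BSA and 0.4 mg/ml salmon testes DNA. In it, ligand-free nuclear receptor dimers were incubated 1 h on custom Agilent 4×180K protein-binding microarrays carrying double-stranded probes. Antibodies against each partner (one per run) detected binding, and z-scores were calculated against random background probes after regression normalization of scanned fluorescence.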
# [2] = system: RARg:RXRa (NR concentration 270 nM, RXRa partner concentration 90 nM)
# How it was run: as §1
# [3] = system: RARg homodimer (NR concentration 270 nM)
# How it was run: as §1
# [4] = system: RXRa DBDmut IVT, anti-RXR (DBD mutation: RXRa K156A/R161A, NR concentration 90 nM)
# How it was run: as §1
# [5] = system: RXRa homodimer (NR concentration 180 nM)
# How it was run: as §1
# [6] = system: THRa:RXRa (NR concentration 90 nM, RXRa partner concentration 90 nM)
# How it was run: as §1
# [7] = system: THRa homodimer (NR concentration 90 nM)
# How it was run: as §1
# [8] = system: VDR homodimer (NR concentration 270 nM)
# How it was run: as §1
Sequence,PBM binding z-score [1],PBM binding z-score [2],PBM binding z-score [3],PBM binding z-score [4],PBM binding z-score [5],PBM binding z-score [6],PBM binding z-score [7],PBM binding z-score [8]
CGTCTAAGTTCAAGGTAACGTAACAGAAAGCAGC,2.51,3.53,4.06,4.62,2.82,3.09,2.02,3.41
TCGAGTAGCTTACGGGGGCATTCAGGGATGAAGA,0.903,1.03,0.544,1.14,1.12,3.35,0.239,2.71
CCGAGTAGGTGACGAGGGGGCATTCAGTGCGAAT,1.89,2.34,2.1,1.05,1.35,3.34,0.888,3.45
CGAGCTAGGTCAAAGGACAGTGAAAGGCGACGTA,2.82,4.31,4.87,1.29,2.99,2.3,0.253,0.416
CCTTACGGGTCACTGACAGCTTATAGCATTTGGA,2.97,4.67,4.43,2.04,4.76,2.32,0.275,0.89
ATCGAAAGGTGGACGAGGTGAGTATACACCGTTT,0.375,0.545,0.833,-0.461,0.799,1.77,0.434,-0.347
ATCGAAAGGTCGTCGAGGTGAGTATACACCGTTT,3.07,4.59,4.35,1.72,5.2,3.83,0.955,2.41
ATATGTAGGTTAGGCTCATTCAGAAAGTAGGGAA,0.0368,0.252,0.612,0.0964,0.205,0.086,-0.237,-0.178
CGTCCAAGGTCAAGCTCAGTGAAAGAGACTCGAA,3.96,6.43,6.63,3.51,6.22,3.76,2.32,2.03
CCGAGTAGGTTACGAGGGGGCCTTCAGTGCGAAT,0.846,2.15,1.32,0.265,0.978,2.11,0.4,0.498
TCGAGTAGGTTACGGGGGCATGCAGGGATGAAGA,2.19,3.5,2.31,1.35,2.78,3.28,0.997,1.92
TTAACAAGGTGAAAGGTCGTTGATGCACGCCTTG,2.51,4.28,2.1,0.328,6.17,3.51,0.757,1.24
CGAACTAGGTCACCAGGCCAGTGAAGAGGTTGGA,3.33,4.61,5.11,1.05,3.21,2.98,0.969,0.372
ATCGAACGGTCGAGGTGAGTATAGAGAAAGGGAA,0.591,0.56,1.16,-0.533,0.211,1.06,0.0248,-0.386
CCTTACGGGTCAAGGTTATCGCACGGGTGGTACG,3.58,5.02,5.11,1.31,5.6,3.15,1.02,1.69
AATACAGGGTCACTAGGCCCGAGTAGGTACGAAT,2.85,5.05,4.72,2.31,5.31,3.09,0.859,2.26
TCGAGTAGGTTACGGGGGCATCCAGGGATGAAGA,2.2,3.36,2.37,1.27,2.88,3.66,1.12,2.47

Sequence,PBM binding z-score [1],PBM binding z-score [2],PBM binding z-score [3],PBM binding z-score [4],PBM binding z-score [5],PBM binding z-score [6],PBM binding z-score [7],PBM binding z-score [8]
CCCAGTAGGTTACGAGGGGGCATTCAGTGCGAAT,2.13,3.35,2.76,0.746,2.04,3.89,0.525,3.62
TCTAGCTGGTCACGGAGGTCACACACGACGGGTA,4.17,4.88,5.01,0.665,5.01,3.67,2.27,2.72
CCTACTGGGCCAAGGTCATTGCTCAGTCAAAGCA,3.23,3.53,2.97,1.25,2.85,3.42,2.02,3.2
TTACCAAGGTGAAGGTCGTGGATCCCTCTGTAGA,2.22,1.86,1.49,0.01,2.63,2.79,1.11,0.222
AGTCAAAGTTCAGTAGGTAACGTAAGATTCAGCT,3.15,3.74,4.28,3.23,2.08,0.91,-0.604,2.23
TCTACTTGGTCACGGAGGTCACACACGACGGGTA,4.43,5.15,5.47,1.33,5.3,3.6,3.15,3.56
CCTACTGGGCCAATGTCATTGATCAGTCAAAGCA,0.109,0.114,0.0827,-0.907,-0.139,-0.112,-0.837,-0.862
CGGAGTAGGTTACGAGGGGGCATTCAGTGCGAAT,2.45,3.35,2.86,2.04,2.09,3.8,0.507,3.73
CCTTACGGGTCACTCTAGGTTATAGCATCGGAGT,3.22,4.35,4.38,2,4.27,4.93,0.527,1.39
CTATGTAGGTTAAGGGGGTCATTCGGTTTGAAAG,3.85,5.36,3.97,2.56,5.74,3.79,1.93,6.78
CCAGAAAGGTGAAAGGTAACTCAGTCTGGTACGC,1.92,3.17,2.13,0.365,4.27,1.94,0.107,0.0179
CGAACTAGGTCACCAGGACAGTGATGAGGTTGGA,3.53,4.4,5.41,1.28,3.45,3.42,2.08,1.13
CGTCCAACGTCAAGGTCAGTGAAAGAGACTCGAA,3.13,2.61,3.16,0.737,1.9,2.57,1.67,0.844
CTAACTAGGTCACCAGGACAGTGAAGAGGTTGGA,3.4,4.69,5.53,1.67,3.98,3.51,2.16,0.856
CGAAATAGGTCACCAGGACAGTGAAGAGGTTGGA,3.91,5.54,5.96,0.868,5.18,3.12,0.942,0.687
CCTAGTAGGTTACGAGGGGGCATTCAGTGCGAAT,2.39,3.44,2.96,1.47,2.43,3.91,0.978,3.98
CTATGTAGGTTAAGGGGGTCACTCAGTTTGAAAG,3.95,5.13,3.79,1.85,5.58,3.79,2.06,5.29
